Vif-A3G inh: blocks the Vif interaction with human APOBEC3G. 410,000 tested, 0.076% active. Q9HC16. Potency, µM (series often up to 46.1 µM), for inactives: at the highest dose activity, negative = active, usual class: inhibitors. AID 602310. HeLa A3G-eYFP + Vif (tagged APOBEC3G with the HIV-1 protein that degrades it), YFP fluorescence, overnight; also: potency is read from the fitted curve at half-maximal effect; % is scaled to controls: 0 for no effect and ±100 for the full control effect; nearly all actives have a fitted effect of over 60% in size
Target sequence (Q9HC16 whole entry, looked up): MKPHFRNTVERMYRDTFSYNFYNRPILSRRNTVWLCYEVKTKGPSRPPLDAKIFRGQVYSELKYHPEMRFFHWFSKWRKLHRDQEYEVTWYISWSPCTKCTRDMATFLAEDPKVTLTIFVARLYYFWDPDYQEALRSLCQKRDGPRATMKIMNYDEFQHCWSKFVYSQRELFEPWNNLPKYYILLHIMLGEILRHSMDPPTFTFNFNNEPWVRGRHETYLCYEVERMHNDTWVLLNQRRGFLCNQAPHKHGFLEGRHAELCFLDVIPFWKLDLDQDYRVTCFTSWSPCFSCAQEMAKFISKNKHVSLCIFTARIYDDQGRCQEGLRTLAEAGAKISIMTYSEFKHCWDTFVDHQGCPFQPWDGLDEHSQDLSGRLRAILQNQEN
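Read-out is eYFP fluorescence (Ex 488/Em 500-530) from Vif-expressing HeLa A3G-eYFP cells; more signal means A3G escaped Vif-mediated degradation. Cells plated overnight, compound pinned in, incubated overnight at 37 deg C.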
Giardia killer: Giardia lamblia killing | Giardia lamblia trophozoite viability | activity change, % at 7.66 µM, hits read low | 340,000 tested, 0.15% active; in the data active = activity change below about -80%; inconclusive = between about -30% and that limit;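 also: parasites exposed to compound for two days anaerobically before the ATP read; % is scaled to controls: 0 for no effect and ±100 for the full control effect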
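Trophozoites 100 cells/well + cpd; 48 hrs, 37 deg C, anaerobic. ATPLite 1-Step added, 15-30 min RT, luminescence read (ATP-based viability).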
SW480 rereplic: DNA re-replication induction in SW480 cells; 340,000 tested, 1.8% active; SW480 DNA re-replication, Hoechst DNA content imaging, 48 h; Potency, µM (doses to about 46.1 µM), for inactives: at the highest dose re-replication activation, hits mostly activators; also: potency is read from the fitted curve at half-maximal effect; % of control where 0% means no effect; nearly all actives have a fitted effect of over 55% in size
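DNA re-replication was detected as more nuclei of elevated Hoechst intensity after 48 hr exposure to compound (23 nL pinned per well of 250 cells).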
IL1B secr inh: inhibitors of inflammasome signaling (IL-1 beta secretion) | THP-1 LPS/ATP IL-1B secretion, AlphaLISA, 16 h; active compounds read low | activity change, % at 57.5 µM | 360,000 tested, 4.7% active | AID 743279; in the data active = activity change below about -50%; inconclusive = mostly about -30% to -49%; also: % is scaled to controls: 0 for no effect and ±100 for the full control effect
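Secreted IL-1B measured by AlphaLISA bead assay after 16 h compound exposure of THP-1 cells; compounds (final up to 57.5 uM) added 1 h before LPS (250 ng/mL) and ATP (1.25 mM) stimulation; lower signal means less secretion.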
Vif-A3F inh: Vif-A3F binding inhibition. HeLa A3F-eYFP + Vif (tagged APOBEC3F with the HIV-1 protein that degrades it), YFP fluorescence increase. Potency, µM (doses to about 46.1 µM), for the others: top-dose activity, negative = active. 390,000 tested, 0.2% active. AID 602313; also: potency is read from the fitted curve at half-maximal effect; % of control where 0% means no effect; nearly all actives have a fitted effect of over 65% in size
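HeLa cells stably expressing A3F-eYFP plus Vif, plated and incubated overnight at 37 deg C, then exposed to compounds overnight at 37 deg C. Blocked degradation read as raised yellow fluorescence (Ex 488/Em 500-530).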
MCF10A rereplic: induces DNA re-replication in MCF 10a normal breast cells | MCF 10A DNA re-replication, Hoechst nuclear intensity, 48 h | Potency, µM (series often up to 46.1 µM), for inactives: at the top dose activity, positive = re-replication, most hits filed as activators | 350,000 tested, 2.9% active | AID 624296; also: potency is read from the fitted curve at half-maximal effect; % of control where 0% means no effect; nearly all actives have a fitted effect of over 50% in size
* = called active by the depositor; u = inconclusive; x = not tested or not shown. Rows were chosen to be rich in hits. Some 6.9% of all compounds tested hit in one or more screens of this group. Unless noted, calls follow the shape of the dose curve; as a rule, active = well fitted curve in the direction sought with a large enough effect; inconclusive = small, poorly fitted or top-dose-only effect, or another doubt; inactive = no such curve, though single readings can be large; an effect the other way counts as inactive or inconclusive.

SMILES	Vif-A3G inh	Giardia killer	SW480 rereplic	IL1B secr inh	Vif-A3F inh	MCF10A rereplic
COc1cccc(C(=O)N/N=C/C(Br)=C/c2ccccc2)c1	u	-7.0	u	-74.6*	-16.2%	8.2µM*
CCN(CC)S(=O)(=O)c1ccc2nc(NC(=O)c3cccnc3)sc2c1	0.4%	x	x	x	6.8%	x
CCOC(=O)c1c(C)oc2c1c(C(c1ccccc1)N1CCOCC1)c(O)c1ccccc12 (stereo not given)	0.3%	7.8	u	-70.6*	-7.8%	4.11µM*
CCOC(=O)c1c(CSc2ccc(C)cc2)oc2ccc(O)cc12	-7.6%	-28.9	10.6%	2.7	-8.9%	u
Cc1ccc(Cc2c(C)nc3nc(SCC(=O)NC(C)c4ccccc4)nn3c2C)cc1 (stereo not given)	-2.3%	x	x	x	-3.7%	x
CCOC(=O)CC(=O)Nc1ncnc2c1C(c1ccccc1)c1c(ccc3ccccc13)O2 (stereo not given)	-4.9%	1.1	0.9%	x	-4.6%	-17.6%
COc1cc2c(cc1OC)C(c1cc3cc4c(cc3[nH]c1=O)OCO4)N(C(=O)C(C)C)CC2 (stereo not given)	1.3%	2.2	u	-4.9	0.6%	8.2µM*
CCc1ccc(-c2cn(-c3nc(C)cc(C)n3)c(=N)o2)cc1	-21.6%	-2.2	-0.4%	-59.3*	-6.0%	23.1µM*
CC(=O)c1ccc(NC(=O)CN2C(=O)/C(=C/C=C/c3ccccc3)SC2=S)cc1	-8.5%	4.5	-7.7%	0.0	u	10.3µM*
Cc1cc2oc(C(=O)Nc3ccc(S(=O)(=O)Nc4onc(C)c4C)cc3)cc(=O)c2cc1C	1.7%	x	x	x	3.8%	x
CNc1c(Br)cc(C(O)C2=CCc3ccccc32)cc1Br (stereo not given)	5.0%	x	x	x	x	x
CCOc1ccccc1C(=O)N1CCN(C(c2ccccc2)c2ccccc2)CC1	0.4%	-12.5	-3.3%	-83.3*	-5.8%	4.1%
COC(=O)C(CCSC)NC(=O)Cn1ncc2c(=O)oc3ccccc3c21 (stereo not given)	-0.9%	-8.1	-1.9%	-55.0*	-3.5%	16.3%
CNC(=O)C1CCC(Cn2c(=O)[nH]c3ccsc3c2=O)CC1 (stereo not given)	1.6%	x	x	x	1.0%	x
CSc1ccc(C(=O)C2CCCN(Cc3ccc(N4CCNC4=O)cc3)C2)cc1 (stereo not given)	8.2%	-9.9	-3.8%	-97.4*	-7.9%	-22.1%
O=C(CSc1ncc(-c2ccc(F)cc2)n1Cc1ccco1)Nc1ccc2c(c1)OCO2	0.2%	6.1	15.3%	-63.8*	-3.8%	u
COc1ccc(CCNc2ncnc3c2c(-c2ccccc2)cn3-c2ccc(Cl)cc2)cc1OC	7.5%	x	x	x	0.8%	x
S=C(NCc1ccccn1)Nc1ccccc1	-6.5%	14.0	u	7.2	1.7%	8.9%
OC1C(Br)=Cc2ccccc21 (stereo not given)	0.4%	x	x	x	x	x
COc1ccc(/C=C2\C(=O)c3ccccc3OC2c2ccccc2)cc1 (stereo not given)	-19.0%	-20.3	u	16.7	-3.9%	10.3µM*
CCOCCCNc1nc2nc3ccc(C)cn3c(=O)c2cc1C(=O)NCC1CCCO1 (stereo not given)	1.3%	2.6	9.2µM*	0.0	-5.6%	10.3µM*
Cc1cccc(NC(=O)c2cc3c(=O)n(Cc4ccco4)ccc3nc2C)c1	-11.0%	x	x	x	-4.7%	x
CCOc1ccc2nc(NCCNC(=O)Nc3cccc(C)c3)c(C#N)cc2c1	-20.9%	7.4	9.2µM*	13.5	5.4%	u
O=C(c1cc2nc(-c3ccco3)cc(C(F)(F)F)n2n1)N1CCN(c2ccc(F)cc2)CC1	1.1%	3.5	-3.4%	-76.1*	-4.0%	u
N#Cc1cccc(NC(=O)CSc2ccc3c4c(cccc24)C(=O)c2ccccc2-3)c1	2.82µM*	-29.0	u	-7.9	11.2µM*	7.31µM*
SMILES	Vif-A3G inh	Giardia killer	SW480 rereplic	IL1B secr inh	Vif-A3F inh	MCF10A rereplic
COc1cc(C(=O)NC2CCN(Cc3ccccc3)CC2)cc(Cl)c1OC	-0.2%	12.0	-4.4%	-13.6	-5.7%	8.2%
COc1ccc(Nc2nc3ccccc3n3nnnc23)cc1	-5.2%	21.9	3.5%	4.1	u	8.5%
COc1ccc(C(=O)N2CCc3c([nH]c4ccccc34)C2C(F)(F)F)cc1 (stereo not given)	-0.8%	-1.6	-15.3%	-8.1	0.5%	26.6%
CC(C)Cn1c(N)c(C(=O)COC(=O)c2ccccc2F)c(=O)n(C)c1=O	-0.6%	10.6	-6.7%	14.9	2.1%	-0.4%
CCc1cnc2c(c1SCC(=O)c1ccc(Cl)cc1)c(=O)n(C)c(=O)n2C	-1.4%	x	x	x	-1.9%	x
Cc1ccc(/C=N/NC(=O)c2c(C)nc3ccc(Br)cn23)cc1	u	32.4	1.46µM*	71.3	-12.0%	u
COc1ccccc1OCC(=O)NN=C(Cc1ccccc1)Cc1ccccc1	-12.1%	0.5	u	-18.5	-10.5%	u
CC[N+]1(C)CCC(O)(/C=C/c2ccccc2)C(C(=O)/C=C/c2ccccc2)C1 (stereo not given)	-20.9%	-0.6	20.6µM*	-102.3*	5.5%	u
COC(=O)c1cc(NC(=O)[C@H](CCS(C)(=O)=O)N2Cc3ccccc3C2=O)cc(C(=O)OC)c1	1.6%	x	x	x	-2.0%	x
Cc1ccc(/C=C2\CCC3=C2OC(N)=C(C#N)C3c2ccc(C)cc2)cc1 (stereo not given)	u	6.4	11.2µM*	-69.9*	u	2.91µM*
CCOC(=O)CNC(=O)CSc1ncnc2c1cnn2-c1ccc(Cl)cc1	-5.1%	18.4	-1.4%	-4.0	-5.6%	0.1%
Cc1ccc(Cl)cc1NC(=O)C1CCN(c2nc3ccccc3n3cccc23)CC1	-2.9%	x	x	x	1.1%	x
CC1CCCN(S(=O)(=O)c2ccc(NC(=O)CNC3CCCC3)cc2)C1 (stereo not given)	1.1%	18.5	u	u	1.2%	3.3%
COc1ccc(-c2sc3cc(OC)ccc3c2-c2ccc(OCCN3CCOCC3)cc2)cc1	-3.5%	-19.8	u	5.6	7.9%	3.66µM*
Cc1c(C(=O)N/N=C/c2ccc(Cl)cc2)[nH]c2ccc(Cl)cc12	-25.5%	-13.5	2.06µM*	55.6	u	u

Source: PubChem (National Center for Advancing Translational Sciences (NCATS))
